“And” between values parts separate entries of the source, which are not always exact repeats. Equal values may be shown once. Results filed as inconclusive are left out. The source made the active and inactive calls. Unless noted, the call rests on the fitted dose curve; in most records, active means well fitted curve in the direction sought with a large enough effect in the repeat runs; inconclusive means weak or mixed curves; inactive means no such curve, though single readings can be large; an effect the other way counts as inactive or inconclusive.
Assays:
[1] = qHTS assay for small molecules that induce genotoxicity in human embryonic kidney cells expressing luciferase-tagged ATAD5 (AID 651632); further: nearly all actives have a fitted effect of over 15% in size; further: potency means the concentration at half of the fitted maximal effect
Procedure, shortened: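 Test compounds were delivered by pin tool onto HEK293T reporter cells (2,000/well) expressing ATAD5 fused to luciferase. After 16 hr at 37C, 5% CO2, Amplite was added for 30 min at room temperature and luminescence was measured.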

[2] = qHTS assay for small molecule agonists of the p53 signaling pathway - cell viability (AID 651633; calls by dose curve; further: nearly all actives have a fitted effect of over 30% in size; further: potency means the concentration at half of the fitted maximal effect)
Procedure, shortened: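 p53RE-bla cells, seeded at 4,000 per well and rested 5 h at 37 C/5% CO2, received compounds in DMSO for 16 h at 37 C. CellTiter-Glo was then added, and luminescence was read after 30 min at room temperature to gauge cytotoxicity.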

[3] = qHTS assay for small molecules that induce genotoxicity in human embryonic kidney cells expressing luciferase-tagged ATAD5 - cell viability (AID 651634; calls by dose curve; further: nearly all actives have a fitted effect of over 25% in size; further: potency means the concentration at half of the fitted maximal effect)
Procedure, shortened: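 Quantitative high-throughput format. HEK293T cells expressing ATAD5 fused to luciferase were plated at 2,000 cells/well and treated 15.5 hr with compound versus DMSO. Viability was determined by fluorescent live-cell protease substrate, 30 min at 37C.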

[4] = qHTS assay for small molecule disruptors of the mitochondrial membrane potential - cell viability (AID 720634; calls by dose curve; further: nearly all actives have a fitted effect of over 20% in size; further: potency means the concentration at half of the fitted maximal effect)
Procedure, shortened: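 Same-well counter-screen: following the MMP dye addition, CellTiter-Glo was added to 1 hr compound-treated HepG2 cells and luminescence read after 30 min at room temperature.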

[5] = qHTS assay for small molecule disruptors of the mitochondrial membrane potential (AID 720635); further: potency means the concentration at half of the fitted maximal effect
Procedure, shortened: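 HepG2 cells (2,000/well) attached overnight at 37C, then took compound for 1 hr at 37C, 5% CO2. Mito-MPS dye was added for 30 min; fluorescence was read at 490/535 nm (monomers) and 540/590 nm (aggregates).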

[6] = qHTS assay to test for compound auto fluorescence at 590 nm (red) in HepG2 cells (AID 720674); further: on the % scale 0 is the no-effect control and ±100 the full control effect
Procedure, shortened: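 Rose Bengal sodium served as the red fluorophore standard. HepG2 monolayers (overnight attachment, MEM with 10% FBS) were exposed to test compounds for 1 hr at 37 C and read at Ex 540/Em 590 nm.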

[7] = qHTS assay to test for compound auto fluorescence at 535 nm (green) in HepG2 cells (AID 720675); further: potency means the concentration at half of the fitted maximal effect
[8] = qHTS assay to test for compound auto fluorescence at 460 nm (blue) in HEK293 cells (AID 720678); further: on the % scale 0 is the no-effect control and ±100 the full control effect
Procedure, shortened: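 After cell attachment (4-5 hr, 37C), compounds were pinned onto HEK293 monolayers in 10% dialyzed FBS medium. The blue channel (405/460 nm) was read following overnight culture. Equivalency was calculated against triamterene.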

[9] = qHTS assay to test for compound auto fluorescence at 590 nm (red) in HEK293 cells (AID 720679); further: on the % scale 0 is the no-effect control and ±100 the full control effect
Procedure, shortened: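 Plates of HEK293 cells (10% dialyzed FBS) are treated with 23 nL compound or DMSO vehicle after a 4-5 hr attachment period, incubated overnight at 37C, and read for red fluorescence at 540/590nm.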

[10] = qHTS assay to test for compound auto fluorescence at 535 nm (green) in HEK293 cells (AID 720680); further: on the % scale 0 is the no-effect control and ±100 the full control effect
[11] = qHTS assay to test for compound auto fluorescence at 460 nm (blue) in HEK293 cell free culture (AID 720681); further: on the % scale 0 is the no-effect control and ±100 the full control effect
Procedure, shortened: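 Test compounds were pinned into cell-free culture medium (DMEM with 10% FBS) and fluorescence was read directly at Ex/Em 405/460 nm. Signals were expressed as fluorescence equivalents of triamterene, with DMSO vehicle as control.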

[12] = qHTS assay to test for compound auto fluorescence at 535 nm (green) in HEK293 cell free culture (AID 720682); further: on the % scale 0 is the no-effect control and ±100 the full control effect
Procedure, shortened: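 Steps: dispense DMEM/10% FBS into empty wells; pin in compound or DMSO; measure fluorescence at 485/535 nm. Values are fluorescein equivalents.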

[13] = qHTS assay to test for compound auto fluorescence at 590 nm (red) in HEK293 cell free culture (AID 720683); further: on the % scale 0 is the no-effect control and ±100 the full control effect
Procedure, shortened: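 Tox21 10K library compounds were pinned into cell-free DMEM with 10% FBS and fluorescence was read at excitation 540 nm. Activity is expressed as Rose Bengal sodium equivalency.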

[14] = qHTS assay to test for compound auto fluorescence at 590 nm (red) in HepG2 cell free culture (AID 720684); further: on the % scale 0 is the no-effect control and ±100 the full control effect
Procedure, shortened: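 Ex 540 / Em 590 nm read of compound in cell-free MEM (10% FBS). Rose Bengal sodium reference.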

[15] = qHTS assay to test for compound auto fluorescence at 460 nm (blue) in HepG2 cell free culture (AID 720685); further: on the % scale 0 is the no-effect control and ±100 the full control effect
Procedure, shortened: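 Cell-free plates of MEM plus 10% FBS received 23 nL compound or DMSO vehicle; blue-channel (405/460 nm) intensity scored against triamterene as reference fluorophore.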

[16] = qHTS assay to test for compound auto fluorescence at 460 nm (blue) in HepG2 cells (AID 720687); further: on the % scale 0 is the no-effect control and ±100 the full control effect
Procedure, shortened: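 Cells (2,000/well in MEM with 10% FBS) attached overnight at 37 C, then were exposed to compound or DMSO for 1 hr at 37 C, 5% CO2. Fluorescence read at Ex/Em 405/460 nm, expressed as triamterene-equivalent signal.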

[17] = qHTS assay for small molecule agonists of the p53 signaling pathway (AID 651631; calls by dose curve; further: potency means the concentration at half of the fitted maximal effect; nearly all actives have a fitted effect of over 15% in size)
Procedure, shortened: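 HCT-116 p53RE-bla reporter line, 16 h compound treatment at 37 °C, then fluorescence after 2 h with B/G FRET substrate.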

[18] = qHTS assay to test for compound auto fluorescence at 535 nm (green) in HepG2 cell free culture (AID 720686); further: potency means the concentration at half of the fitted maximal effect
[19] = target: Glucocorticoid receptor (Homo sapiens) (UniProt P04150); assay: qHTS assay to identify small molecule agonists of the glucocorticoid receptor (GR) signaling pathway (AID 720691; active means well fitted activation curve with a large enough effect in the signal ratio in the repeat runs, not every such curve was filed as active; the % refers to the signal ratio; further: on the % scale 0 is the no-effect control and ±100 the full control effect); conditions: GR-bla HeLa, beta-lactamase reporter ratio, 18 h; activation: at 62.4 µM (top of the series)
Procedure, shortened: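 A HeLa cervical cancer line expressing GR and a glucocorticoid response element-driven beta-lactamase gene is treated with compounds for 18 h; LiveBLAzer B/G FRET substrate is then applied and fluorescence read.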

[20] = target: Glucocorticoid receptor (Homo sapiens) (UniProt P04150); assay: qHTS assay to identify small molecule antagonists of the glucocorticoid receptor (GR) signaling pathway (AID 720692; active means well fitted inhibition curve with a large enough effect in the signal ratio in the repeat runs, not every such curve was filed as active; the % refers to the signal ratio; further: potency means the concentration at half of the fitted maximal effect)
Procedure, shortened: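 GRE-bla HeLa line, dex-stimulated (5 nM final). Compound exposure 18 h, 37 C. Beta-lactamase FRET read after 2 h RT substrate.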
Tags describe the fitted curve by direction and shape or compound fluorescence and quenching.

Sequence of Glucocorticoid receptor (Homo sapiens) (P04150 whole entry, looked up): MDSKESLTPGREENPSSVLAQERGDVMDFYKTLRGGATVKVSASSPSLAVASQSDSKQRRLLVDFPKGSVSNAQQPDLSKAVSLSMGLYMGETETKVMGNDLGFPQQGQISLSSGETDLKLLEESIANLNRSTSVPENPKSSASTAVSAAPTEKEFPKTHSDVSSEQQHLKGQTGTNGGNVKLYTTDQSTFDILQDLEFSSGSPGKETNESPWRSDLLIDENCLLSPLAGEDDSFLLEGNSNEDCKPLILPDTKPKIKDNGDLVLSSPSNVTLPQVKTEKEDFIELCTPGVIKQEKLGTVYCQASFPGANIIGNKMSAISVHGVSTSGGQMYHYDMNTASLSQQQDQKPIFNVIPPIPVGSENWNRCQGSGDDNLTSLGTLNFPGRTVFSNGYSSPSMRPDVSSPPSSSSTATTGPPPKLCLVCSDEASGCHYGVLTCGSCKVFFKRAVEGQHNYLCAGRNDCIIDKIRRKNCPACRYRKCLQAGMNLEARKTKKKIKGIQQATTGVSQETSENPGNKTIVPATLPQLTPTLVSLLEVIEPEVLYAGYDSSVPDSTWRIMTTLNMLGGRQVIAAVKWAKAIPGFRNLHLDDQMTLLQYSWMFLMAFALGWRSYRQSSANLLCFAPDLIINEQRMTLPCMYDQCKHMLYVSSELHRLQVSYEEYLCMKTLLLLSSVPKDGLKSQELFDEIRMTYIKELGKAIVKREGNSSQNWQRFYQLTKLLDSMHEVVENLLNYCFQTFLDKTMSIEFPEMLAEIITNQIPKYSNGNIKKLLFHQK

O=S1(=O)CC(Cl)(Cl)C(Cl)(Cl)C1
active: Potency [1] 4.86 µM | Potency [2] 3.06 µM | Potency [3] 24.3 µM | Potency [4] 15.4 µM | Potency [5] 12.2 µM
inactive: Potency [6] | Potency [7] | Potency [8] | Potency [9] | outcome [10] | Potency [11] | outcome [12] | Potency [13] | Potency [14] | Potency [15] | Potency [16]

CCCCCCCCn1sc(Cl)c(Cl)c1=O
inactive: Potency [7] | Potency [9] | outcome [10] | Potency [11] | outcome [12] | Potency [13] | Potency [14] | Potency [15] | Potency [16]
active: Potency [17] 17.2 µM | Potency [2] 30.6 µM | Potency [3] 19.3 µM | Potency [4] 27.3 µM

NC(=O)N1C(=O)C(C(=O)c2cc(Cl)cs2)c2cc(F)c(Cl)cc21 (configuration not stated)
inactive: Potency [6] | Potency [7] | Potency [8] | Potency [9] | outcome [10] | Potency [11] | outcome [12] | Potency [13] | Potency [14] | Potency [15] | Potency [16]
active: Potency [17] 2.17 µM | Potency [2] 1.37 µM | Potency [3] 27.3 µM | Potency [4] 0.217 µM

CC1=C(C(=O)OC(C)C)C(c2cccc([N+](=O)[O-])c2)C(C(=O)OC2CN(C(c3ccccc3)c3ccccc3)C2)=C(N)N1 (configuration not stated)
active: Potency [2] 7.5 µM | Potency [3] 18.8 µM | Potency [4] 7.5 µM | Potency [5] 1.19 µM
inactive: Potency [1] | Potency [6] | Potency [7] | Potency [8] | Potency [9] | outcome [10] | Potency [11] | outcome [12] | Potency [13] | Potency [14] | Potency [15] | Potency [18] | Potency [16]

CCCCCCCCCCCC[N+](C)(C)CCCCCCCCCCCC
active: Potency [2] 54.5 µM | Potency [3] 68.6 µM | Potency [4] 30.6 µM | Potency [5] 19.3 µM
inactive: Potency [1] | Potency [6] | Potency [7] | Potency [8] | Potency [9] | outcome [10] | Potency [11] | outcome [12] | Potency [13] | Potency [14] | Potency [15] | Potency [18] | Potency [16]

CC(NN)c1ccccc1 (configuration not stated)
inactive: Potency [1] | Potency [2] | Potency [3] | Potency [4] | Potency [5] | Potency [6] | Potency [7] | Potency [8] | Potency [9] | outcome [10] | Potency [11] | outcome [12] | Potency [13] | Potency [14] | Potency [15] | Potency [18] | Potency [16] | Potency [19] | Potency [20]

O=C(NO)C1(NS(=O)(=O)c2ccc(Oc3ccc(F)cc3)cc2)CCOCC1
inactive: Potency [1] | Potency [2] | Potency [3] | Potency [4] | Potency [5] | Potency [6] | Potency [7] | Potency [8] | Potency [9] | outcome [10] | Potency [11] | outcome [12] | Potency [13] | Potency [14] | Potency [15] | Potency [18] | Potency [16] | Potency [19]

CCCCCCCCCCCCCCCCCC[N+](C)(C)Cc1ccccc1
inactive: Potency [1] | Potency [6] | Potency [7] | Potency [8] | Potency [9] | outcome [10] | Potency [11] | outcome [12] | Potency [13] | Potency [14] | Potency [15] | Potency [18] | Potency [16]
active: Potency [2] 24.6 µM | Potency [3] 55 µM | Potency [4] 69.2 µM | Potency [5] 15.5 µM

CCC(C)Nc1ccc(NC(C)CC)cc1 (configuration not stated)
inactive: Potency [1] | Potency [3] | Potency [6] | Potency [7] | Potency [8] | Potency [9] | outcome [10] | Potency [11] | outcome [12] | Potency [13] | Potency [14] | Potency [15] | Potency [16]
active: Potency [2] 14 µM | Potency [4] 44.1 µM | Potency [5] 8.8 µM

C1CCCC1
inactive: Potency [1] | Potency [2] | Potency [3] | Potency [4] | Potency [5] | Potency [6] | Potency [7] | Potency [8] | Potency [9] | outcome [10] | Potency [11] | outcome [12] | Potency [13] | Potency [14] | Potency [15] | Potency [18] | Potency [16]

CC(=O)SC[C@@H](Cc1ccccc1)C(=O)NCC(=O)OCc1ccccc1
inactive: Potency [1] | Potency [2] | Potency [3] | Potency [4] | Potency [5] | fluorescence, relative to Rose Bengal [6] 0.374% [at 18.6 µM] | fluorescence, % of fluorescein control [7] 0.0221% [at 18.6 µM] | fluorescence, % of triamterene [8] -0.317% [at 18.6 µM] | fluorescence, % of fluorescent control [9] -1.15% [at 18.6 µM] | fluorescence, % of fluorescein [10] -0.0812% [at 18.6 µM] | fluorescence, % of fluorescent control [11] 0.0019% [at 18.6 µM] | activity change [12] -0.0233% [at 18.6 µM] | fluorescence, % of fluorescent control [13] 0.587% [at 18.6 µM] | fluorescence, % of Rose Bengal [14] -0.444% [at 18.6 µM] | fluorescence, % of fluorescent control [15] -0.074% [at 18.6 µM] | fluorescence, % of fluorescein control [18] -0.0189% [at 18.6 µM] | fluorescence, % of fluorescent control [16] 0.351% [at 18.6 µM] | Potency [19] | Potency [20]

CCCC(=O)OC[C@@H](OC(=O)CCC)[C@@H](OC(=O)CCC)[C@H](Cn1c2nc(=O)[nH]c(=O)c-2nc2cc(C)c(C)cc21)OC(=O)CCC
active: Potency [5] 6.99 µM | Potency [7] 8.91 µM | Potency [18] 8.91 µM [fluorescent]
inactive: Potency [1] | Potency [2] | Potency [3] | Potency [4] | Potency [6] | Potency [8] | Potency [11] | Potency [13] | Potency [14] | Potency [15] | Potency [16]

O=C1c2c(O)ccc(Nc3ccc(CCO)cc3)c2C(=O)c2c([N+](=O)[O-])ccc(O)c21
inactive: Potency [1] | Potency [2] | Potency [4] | Potency [6] | Potency [7] | Potency [9] | outcome [10] | Potency [11] | outcome [12] | Potency [13] | Potency [14] | Potency [15] | Potency [18] | Potency [16]
active: Potency [3] 48.6 µM | Potency [5] 1.93 µM

COC(=O)C1=C(C)NC(C)=C(C(=O)OCC(C)C)C1c1ccccc1[N+](=O)[O-] (configuration not stated)
active: Potency [3] 29.8 µM and 48.6 µM | Potency [5] 11.9 µM and 43.3 µM | Potency [20] 24.5 µM
inactive: Potency [1] | Potency [2] | Potency [4] | Potency [6] | Potency [7] | Potency [8] | Potency [9] | outcome [10] | Potency [11] | outcome [12] | Potency [13] | Potency [14] | Potency [15] | Potency [18] | Potency [16]
